From PubChem BioAssay (NCATS)
Results filed as inconclusive are left out. Active and inactive are the calls of the source. The call rests on the fitted dose curve; in most records, active means well fitted curve in the direction sought with a large enough effect; inconclusive means small, poorly fitted or top-dose-only effect, or another doubt; inactive means no such curve, though single readings can be large; an effect the other way counts as inactive or inconclusive.

Test: qHTS Screen of the MIPE 4.0 Collection Against Ewings Sarcoma (TC32) (AID 1259256); further: nearly all actives have a fitted effect of over 45% in size; further: potency means the concentration at half of the fitted maximal effect;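 on viability (percent of control): 100% = DMSO-treated cells and 0% = medium-only wells without cells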
Settings: TC32 Ewing sarcoma viability, CellTiter-Glo, 48 h; series mostly up to 45.8 µM; viability (percent of control): at the top concentration
Outline: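 Log-phase cells in RPMI with 5% FBS attached for 4 h, then received compounds as a titration for 48 h at 37C, 5% CO2. Viability was read by CellTiter-Glo luminescence and normalized to DMSO and no-cell wells.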
With `CCCCC(F)(F)[C@@]1(O)CC[C@H]2[C@H](CC(=O)[C@@H]2CCCCCCC(=O)O)O1` the Potency was 2.96 µM (active). With `O=c1[nH]c(=O)n([C@H]2C[C@@H](O)[C@@H](CO)O2)cc1C(F)(F)F` the Potency was 1.32 µM (active). With `NC(=O)c1ncn([C@@H]2O[C@H](CO)[C@@H](O)[C@@H]2O)n1` the “viability (percent of control)” value was 138% (inactive). For `C[C@@H]1[C@H](O)[C@@H](C)C=CC=CC=CC=CC=CC=CC=C[C@H](O[C@@H]2O[C@H](C)[C@H](O)[C@H](N)[C@@H]2O)C[C@@H]2O[C@](O)(C[C@@H](O)C[C@@H](O)[C@H](O)CC[C@@H](O)C[C@@H](O)CC(=O)O[C@H]1C)C[C@H](O)[C@@H]2C(=O)O`, the Potency was 0.743 µM (active). In the case of `CN1CCc2c(n(Cc3ccc(C(=O)NO)cc3)c3ccccc23)C1`, the Potency is reported as 13.2 µM (active). With `CC1(C)C(N(O)C(=O)Nc2ccc(Cl)cc2)N(c2ccc(Cl)cc2)C(=O)N1CC(=O)NN=CC=Cc1ccc([N+](=O)[O-])o1` (centres undefined) the Potency was 18.7 µM (active). With `O=C(O)C1=CC(O)C(O)[C@H](O)C1` (some centres undefined) the “viability (percent of control)” value was 124% (inactive). For `CN1CCN(c2ncc(-c3cc(Cl)cc(Cl)c3Cl)c(N)n2)CC1`, the “viability (percent of control)” value was 117% (inactive).

Test: qHTS assay to identify small molecule inhibitors of chordoma cells - UCH-1 (AID 1259355); further: on the % scale 0 is the no-effect control and ±100 the full control effect; nearly all actives have a fitted effect of over 55% in size
Settings: UCH-1 chordoma viability, CellTiter-Glo, 48 h, combination, with auranofin plus four topoisomerase inhibitors; series mostly up to 46.1 µM; activity, negative = inhibition: at the top concentration
Outline: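 Cells (800/well) were seeded and left overnight at 37 C, 5% CO2, then treated with drugs at 15 concentrations plus a combination mix of auranofin, camptothecin, doxorubicin, rubitecan and topotecan. Viability after 48hr was read by CellTiter-Glo luminescence.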
With `NS(=O)(=O)c1cc(Cl)c(Cl)c(S(N)(=O)=O)c1` the “activity, negative = inhibition” value was -29.5% [at 20.6 µM] (inactive). With `Cc1cc2nc3c(=O)[nH]c(=O)nc-3n(CC(O)C(O)C(O)CO)c2cc1C` (centres undefined) the “activity, negative = inhibition” value was -19.4% (inactive). With `N#Cc1c(N(CC(=O)O)CC(=O)O)sc(C(=O)O)c1CC(=O)O` the “activity, negative = inhibition” value was -2.55% (inactive).

Test: qHTS assay to identify small molecule inhibitors of chordoma cells - UCH-2 (AID 1259356); further: on the % scale 0 is the no-effect control and ±100 the full control effect
Settings: UCH-2 chordoma viability, CellTiter-Glo ATP luminescence, 48 h; series mostly up to 46.1 µM; activity change, negative = inhibition: at the top concentration
In the case of `COc1ccc(-c2nc3ccc(C4=NNC(=O)CC4C)cc3[nH]2)cc1` (centres undefined), the “activity change, negative = inhibition” value is reported as -14.6% (inactive). For `NS(=O)(=O)c1cc(Cl)c(Cl)c(S(N)(=O)=O)c1`, the “activity change, negative = inhibition” value was 3.92% [at 20.6 µM] (inactive). For `N#Cc1c(N(CC(=O)O)CC(=O)O)sc(C(=O)O)c1CC(=O)O`, the “activity change, negative = inhibition” value was 17.7% (inactive).
